Among the data in paper PMC12136788 are binding signal values, retold here.

Changes are numbered by the printed parent chain. The full ranking holds about 24,000 sequences; the median of “enrichment r” is about 0.99, and the highest 2% start at about 3.7. This excerpt belongs to a sample that is enriched for the highest values.

First the molecules themselves.
B1: chr5:176910979:176910980:-_ENSG00000196923_ENST00000355841|hu_hu|FALSE|FALSE (ssRNA)
RNA: GGGAGUUCUACAGUCCGACGAUCCCCAGCGUCGAUCUUGAAGUCACAGCCAUGGCAUUUCGUGCCAAACAUCUUCUCAUAGUCUCGCUCGCAAUAGGGCACGCCCUCCUCCAUGUAGAAGGCCCUGUUCCGGAUGGGCGUCUUCAACAGAGGAUUGAGCAUCA
B2: 118753231_118753351_2268_3pUTR_ENSG00000125354_ENST00000354416|human|control|control (ssRNA)
RNA: GGGAGUUCUACAGUCCGACGAUCUGAAAUACCUCACAAGAAGAAUUCGGUAAGGCUAUCAUUCAAGACUCUAGGCUGGUAAUAAUAUUCAGGUUUAUUCUCCCUUUUGCAUCUGUGGGAUACCCAGAGUUAGAGAGAGGGGAACAACAGAGGAUUGAGCAUCA
B3: chr17:64801638:64801639:+_ENSG00000154229_ENST00000413366|hu_hu|motif|central (ssRNA)
RNA: GGGAGUUCUACAGUCCGACGAUCAUCAAAUACAUAUAUAUACACACACAUAUGUAGUAAGAGCCUAAUCUAUCACGUAAACGGGCCAUUCAUUUUUGAAAUUUUAUCUACAUUUAAAAAGUAAUCUAUCUGAUACAGUGCCCACAACAGAGGAUUGAGCAUCA
B4: chr5:151611259:151611260:+_ENSMUSG00000034021_ENSMUST00000016569|mus_mus|FALSE|FALSE (ssRNA)
RNA: GGGAGUUCUACAGUCCGACGAUCGCAUUUCUGAACAUAAUGUUCAAGAAGUAAUAUCUAUACACAAUAACAUUCUAGACUAUUAAAAGCCCAUUCAAAUUACAGAAUUUUAUUGAUACAGUAGAUUAAUAUAAACUGAAAAAACAACAGAGGAUUGAGCAUCA
B5: 16459948_16460068_3699_3pUTR_ENSMUSG00000024639_ENSMUST00000025541|mouse|control|control (ssRNA)
RNA: GGGAGUUCUACAGUCCGACGAUCAUCCCUAGUCAGAAAUAAACUGACAAAUUUACAUUCUCCUCUCUUAAAAAAGUAAAUAAAAUAACAUUAUUCAAAAUGUGAAUUAGCUAUAAGACAUACAAUUACAUAGAUACAUAUCAACAACAGAGGAUUGAGCAUCA
B6: 66017293_66045708_550_CDS_ENSMUSG00000056515_ENSMUST00000070673|mouse|control|control (ssRNA)
RNA: GGGAGUUCUACAGUCCGACGAUCAGCGUCCUUCAGGGGCACCUCCCUAAUAUCAGAGAGGUCACACUUGUUCCCAGCAAUCGCCAUCACAAUGUUUUCUGGGCCGUGCUCCUUCAGCUCCUUGACCCAUUUUUUCAAGGUAUGCAACAGAGGAUUGAGCAUCA
B7: 31370942_31371062_1482_CDS_ENSMUSG00000006307_ENSMUST00000006470|mouse|control|control (ssRNA)
RNA: GGGAGUUCUACAGUCCGACGAUCUCCUGUGGUGGUGCUAGGGUUUGGAGUGGGAGAAAGGGUGCCCUCUGGUCCUGACCGAGCAGCUUCCCUCUCUGCCCGCUGGCUAGGAGUCAGGGGAGGCCUGCCCCUCUUCCUAGAGCACAACAGAGGAUUGAGCAUCA
B8: chr6:41757443:41757444:+_ENSG00000214736_ENST00000398881|hu_mus|hu_hu_hu_mus_False|8_108 (ssRNA)
RNA: GGGAGUUCUACAGUCCGACGAUCGAACUGUCUGCUGGCAACAUCUCAGCCGACACUGGGGGAUGGGGGGGCAGUGGGGGGGGGUUCAGGCAAGGAGAGGGAGUCAACUUCAGCUGCCACUCAGGUAGCUGCCAUCAGUCACAGCAACAGAGGAUUGAGCAUCA
B9: chr6:43255143:43255144:+_ENSG00000146216_ENST00000259750|hu_hu|FALSE|FALSE (ssRNA)
RNA: GGGAGUUCUACAGUCCGACGAUCCUCAGGCCCCCUUCUUCCUCCCAGCUCCAAACCAGGGUGUUGUUGGUCCUGGGGCAGAGGUGAGGCUGGGGGCCCUACAUUCACGGUUCGGUUGGUGGCAAGGAGCAGGCCCAGGGCCUGCAACAGAGGAUUGAGCAUCA
B10: chr6:41757443:41757444:+_ENSG00000214736_ENST00000398881|hu_mus|hu_hu_hu_mus_False|18_108 (ssRNA)
RNA: GGGAGUUCUACAGUCCGACGAUCGAACUGUCUGCUGGCAACAUCUCAGCCGACACUGGGGGAUGGGGGGGCAGUGGGGGGGGGUUCAGGCAAGGAGAGGGAGUCAACUUCAGCUGCUCAAACUUCAGGAUCUUGUGGUCACAGCAACAGAGGAUUGAGCAUCA
B11: 53358179_53360397_419_3pUTR_ENSMUSG00000033054_ENSMUST00000035850|mouse|control|control (ssRNA)
RNA: GGGAGUUCUACAGUCCGACGAUCCAUCGCUGCCGCUUGAUUUCUGCAAUUCCAUUUCUCGUUCGAGCUCUCUGAUGGGCAGCAAACCCUGGAGAACUGUGCAUGCUCCUGAUCUGAGAGAGUGUGUGGUCUAGCUUCUUCCAUCAACAGAGGAUUGAGCAUCA
B12: chr6:41757443:41757444:+_ENSG00000214736_ENST00000398881|hu_mus|hu_hu_hu_mus_False|58_108 (ssRNA)
RNA: GGGAGUUCUACAGUCCGACGAUCGAACUGUCUGCUGGCAACAUCUCAGCCGACACUGGGGGAUGGGGGGGCAGUGGGAAACUAGGCAGGCAAGGAGAGGGAGUCAACUUCAGCUGCCACUCAGGUAGGAUCUUGUGGUCACAGCAACAGAGGAUUGAGCAUCA
B13: chr2:27806210:27806211:+_ENSMUSG00000026837_ENSMUST00000028280|mus_hu|FALSE|FALSE (ssRNA)
RNA: GGGAGUUCUACAGUCCGACGAUCUGUGGUUUCUUUGGCAGCUUCCACGGGCUUCUUGCUGGGGGUGGGCUCCUUCCCUAGGUCUUCGGGGUCUUCGUAGUAGGGGUAUUCGUAGUAAUAGGUCUCACCCUCGCCGUCUCCUUCCAACAGAGGAUUGAGCAUCA
B14: 25965218_25965338_4171_CDS_ENSG00000143970_ENST00000336112|human|control|control (ssRNA)
RNA: GGGAGUUCUACAGUCCGACGAUCGCCUCUAUAGCUUGGCCCUAUCUGGGUGGGGCUUCCAUACAACUUCGGGGUUUGCAGGGGUGGAAGGAGUAGGGGCUGGUGGGUGGGGCUGUCUGCAGGCAGAGGAAGAACAGUAGAACUCAACAGAGGAUUGAGCAUCA
B15: 8158834_8158954_592_CDS_ENSG00000178921_ENST00000314666|human|control|control (ssRNA)
RNA: GGGAGUUCUACAGUCCGACGAUCAGGGCCAUUGAGGGGUUCCGGCAUGCUCUCAGGGGAGAAACUCUGGAUGGGAUGGGGGAAGUGCUGCUCUGUCAUCCGGUCGUGCAGGGUAGCCAGAGCAAUGGCUUCCACCUCAGCUGACAACAGAGGAUUGAGCAUCA
B16: chr5:138654669:138654670:+_ENSG00000015479_ENST00000502499|hu_hu|motif|central (ssRNA)
RNA: GGGAGUUCUACAGUCCGACGAUCUUUCUUUAUUCUUUUAUACUUCUGGGAUAAAUGAACUCUCACUGGCUUGCCAAAUACGGACGCUGGUGUGGUUGUGUAAUAAUCCACUGCGGCCUGAGCAUCCUCUGUGGUUGCCAUUUCCAACAGAGGAUUGAGCAUCA
B17: 59350742_59359075_1706_CDS_ENSG00000157450_ENST00000557998|human|control|control (ssRNA)
RNA: GGGAGUUCUACAGUCCGACGAUCGUUCUGUGACGACCCUCCACAUGGUGAGUGCUGGGGACAGCAGGAAGGUAACCUUGGCAUUGCAGGAGGGCCAGUUUCCGUUACAGCACUAGAUGUAGUUCUCCUUGAGUCAUCUCCUAUCAACAGAGGAUUGAGCAUCA
B18: chr13:100518589:100518590:+_ENSG00000125246_ENST00000339105|hu_mus|FALSE|FALSE (ssRNA)
RNA: GGGAGUUCUACAGUCCGACGAUCUUCCCUUGACUGUCUGAGAAGUCCGUCUUCAUCUCGGAAGUCAAUGUACACAAGAUCUAUGGCUUGUAGGCCAAAGGCUUUUGCCGUGACAACAACCUUCUGCCGGGCAUAGAGGAUGUCCAACAGAGGAUUGAGCAUCA
B19: chr17:65337090:65337091:-_ENSG00000197170_ENST00000584008|hu_mus|FALSE|FALSE (ssRNA)
RNA: GGGAGUUCUACAGUCCGACGAUCCCAGUCAUUUAAUAAAUUAUUUGGAUCCUUGGGUCUCUGGAAGUUGAUGACUCCAGCCAACCUGUCUACUUUAGCAAAGAUGGUCUUGUUAACGACUAGAUUCGAGAGGAAAGCCUCUGACAACAGAGGAUUGAGCAUCA
B20: chr9:91093546:91093547:+_ENSG00000106723_ENST00000375859|hu_mus|motif|central (ssRNA)
RNA: GGGAGUUCUACAGUCCGACGAUCUACAUCAUAAUUAUAAAAAUUACUUACAGAAUUAACAGUUGUACUGUGUAUACUUCGGAAUGCAGAGAACAGGGAACCGUCUACACGUUGUAUAAAAUAAAAUUAAAAUUAAAAAUGAAUCAACAGAGGAUUGAGCAUCA
B21: chr12:35831226:35831227:+_ENSMUSG00000020590_ENSMUST00000048519|mus_mus|motif|central (ssRNA)
RNA: GGGAGUUCUACAGUCCGACGAUCUCAGCAGAAGACAUAUAGCCUCUUUGUGUCUAUGUUCAUCUGUGCAACAAGUGCACGGAAUAGAAUAAUUUUAUUAACCAGAGAAUACUGUACUCUACUCAUCGGUUAAACACUCUACACCAACAGAGGAUUGAGCAUCA
B22: chr9:91093546:91093547:+_ENSG00000106723_ENST00000375859|hu_mus|FALSE|FALSE (ssRNA)
RNA: B20 RNA with G80U, G81A

The target of the experiment is T1, UNK ZnF1-3 (human, UniProt Q9C0B0 31-174).
T1 sequence: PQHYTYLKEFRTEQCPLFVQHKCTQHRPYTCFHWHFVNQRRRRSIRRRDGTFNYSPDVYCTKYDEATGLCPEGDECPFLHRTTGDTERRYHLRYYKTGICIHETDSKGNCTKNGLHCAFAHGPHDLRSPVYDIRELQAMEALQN
As to the kind of experiment: nsRBNS (natural sequence RNA bind-n-seq); RBNS binding buffer (assumed for nsRBNS): 25 mM Tris pH 7.5, 150 mM KCl, 3 mM MgCl2, 0.01% Triton X-100, 500 ug/ml BSA, 20 U/ml SUPERase-In, 4 C; UNK is unkempt and MSI1 is Musashi-1; names of the RNAs are library labels; protein concentration not given here; high values mean tight binding.
B1 registered a binding signal of 0.849 enrichment R.

For B2, the binding signal is 1.58 enrichment R.

For B3, the binding signal is 1.16 enrichment R.

B4 returned a binding signal of 11 enrichment R.

Molecule B5 had a binding signal of 1.33 enrichment R.

Molecule B6 yielded a binding signal of 0.683 enrichment R.

As for B7, the binding signal was 0.887 enrichment R.

On to B8, for which the binding signal was found to be 5.65 enrichment R.

For B9, the binding signal is 0.703 enrichment R.

B10 displayed a binding signal of 4.19 enrichment R.

The molecule B11 displayed a binding signal of 0.827 enrichment R.

B12 showed a binding signal of 1.42 enrichment R.

On to B13, for which the binding signal was found to be 0.604 enrichment R.

Molecule B14 registered a binding signal of 5.58 enrichment R.

Molecule B15 registered a binding signal of 0.632 enrichment R.

In turn, B16 yielded a binding signal of 0.487 enrichment R.

Regarding B17, the binding signal was found to be 0.898 enrichment R.

Regarding B18, the binding signal worked out at 0.641 enrichment R.

In turn, B19 yielded a binding signal of 1.07 enrichment R.

B20 gave a binding signal of 4.68 enrichment R.

Take B21: the binding signal worked out at 0.463 enrichment R.

In the case of B22, the binding signal was 7.07 enrichment R.
